According to PubChem BioAssay (NCI):
The panel holds about 83,000 compounds, 20% with a hit somewhere; the sample as a whole holds those more often.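 Percent growth is the endpoint: 0 to 100 indicates growth inhibition (40 means 60% inhibition), 0 means no net growth, and negative values indicate cell death.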 Values without a mark were called inactive. Calls of active or inactive are those of the source. Rule for the calls: active = growth percent below 10; inactive = the rest.

Key:
Assay in all cases: NCI-60 one-dose screen, 48 h (100 = growth as untreated, 0 = no growth, -100 = all killed)
Settings in all cases: 10 µM unless noted
HCT-15 colon = tested on: HCT-15 colon
HT29 colon = tested on: HT29 colon
SNB-75 CNS = tested on: SNB-75 CNS
SNB-19 CNS = tested on: SNB-19 CNS
U251 CNS = tested on: U251 CNS
PC-3 prostate = tested on: PC-3 prostate
SK-MEL-5 melanoma = tested on: SK-MEL-5 melanoma
UACC-62 melanoma = tested on: UACC-62 melanoma
LOX IMVI melanoma = tested on: LOX IMVI melanoma
SK-MEL-28 melanoma = tested on: SK-MEL-28 melanoma
SK-MEL-2 melanoma = tested on: SK-MEL-2 melanoma
EKVX NSCLC = tested on: EKVX NSCLC
SN12C renal = tested on: SN12C renal
UO-31 renal = tested on: UO-31 renal
TK-10 renal = tested on: TK-10 renal
ACHN renal = tested on: ACHN renal
CAKI-1 renal = tested on: CAKI-1 renal
A498 renal = tested on: A498 renal
CCRF-CEM leukemia = tested on: CCRF-CEM leukemia
MOLT-4 leukemia = tested on: MOLT-4 leukemia

| Structure (SMILES) | growth (HCT-15 colon) | growth (HT29 colon) | growth (SNB-75 CNS) | growth (SNB-19 CNS) | growth (U251 CNS) | growth (PC-3 prostate) | growth (SK-MEL-5 melanoma) | growth (UACC-62 melanoma) | growth (LOX IMVI melanoma) | growth (SK-MEL-28 melanoma) | growth (SK-MEL-2 melanoma) | growth (EKVX NSCLC) | growth (SN12C renal) | growth (UO-31 renal) | growth (TK-10 renal) | growth (ACHN renal) | growth (CAKI-1 renal) | growth (A498 renal) | growth (CCRF-CEM leukemia) | growth (MOLT-4 leukemia) |
| --- | --- | --- | --- | --- | --- | --- | --- | --- | --- | --- | --- | --- | --- | --- | --- | --- | --- | --- | --- | --- |
| Cc1ccc(C)n1/C=C/n1c(C)ccc1C | 106% | 102% | 80.7% | 98.4% | 109% | 62.8% | 98.7% | 98.8% | 105% | 125% | 109% | 85.9% | 118% | 93.6% | 93.5% | 112% | 69.5% | 85.8% | 88.4% | 117% |
| COc1cc2nc(Nc3cccc(F)c3)nc(Nc3cc(C)[nH]n3)c2cc1OC | -78.6% [20 µM] (active) | -54.9% [20 µM] (active) | -97.5% [20 µM] (active) | -89.2% [20 µM] (active) | -55.5% [20 µM] (active) | -81% [20 µM] (active) | -90.1% [20 µM] (active) | -95.7% [20 µM] (active) | -82.3% [20 µM] (active) | -99.3% [20 µM] (active) | -68.2% [20 µM] (active) | -67.4% [20 µM] (active) | -94.3% [20 µM] (active) | -98.7% [20 µM] (active) | -71% [20 µM] (active) | -97.1% [20 µM] (active) | -97.7% [20 µM] (active) | -83% [20 µM] (active) | -19.7% [20 µM] (active) | -40.8% [20 µM] (active) |
| CC[C@H](C)[C@H](NC(=O)[C@H](CCCNC(=N)N)NC(=O)[C@H](Cc1c[nH]c2ccccc12)NC(=O)[C@@H](NC(=O)[C@H](CCCCN)NC(=O)[C@H](CCCCN)NC(=O)[C@@H](NC(=O)[C@@H](NC(=O)[C@@H](NC(=O)[C@H](CCCCN)NC(=O)[C@H](Cc1ccccc1)NC(=O)[C@H](CCCCN)NC(=O)[C@H](CCCCN)NC(=O)[C@H](Cc1ccccc1)NC(=O)[C@@H](NC(=O)[C@@H](N)CCCCN)[C@@H](C)CC)[C@@H](C)O)[C@@H](C)CC)[C@@H](C)CC)C(C)C)C(=O)N[C@@H](Cc1ccccc1)C(=O)NCC(=O)N[C@@H](CCCNC(=N)N)C(=O)N[C@@H](Cc1ccccc1)C(N)=O | -43% (active) | -35.7% (active) | -34% (active) | -35.9% (active) | -44.1% (active) | -25.9% (active) | 3.57% (active) | -65.7% (active) | -11% (active) | -31.7% (active) | -37.5% (active) | -71% (active) | -56.1% (active) | -68.2% (active) | -69.4% (active) | -54.7% (active) | -52.2% (active) | -40.9% (active) | 17.6% | 29% |
| O=C(Cn1cc(CN2C(=O)c3ccccc3S2(=O)=O)nn1)Nc1cccc(Cl)c1 | 98.2% | 109% | 87.8% | 115% | 112% | 104% | 106% | 97.4% | 89.5% | 105% | 96.7% | 103% | 110% | 101% | 103% | 102% | 98.5% | 110% | 104% | 107% |
| CN(C)Cc1ccc(C(=O)Nc2ccc3ncnc(Nc4ccc(Oc5cccc(F)c5)c(Cl)c4)c3c2)cc1 | -45.3% (active) | -35.4% (active) | 18.5% | -3.27% (active) | -28.1% (active) | 3.54% (active) | -82.6% (active) | -20.1% (active) | -96.2% (active) | -89.1% (active) | -27.1% (active) | 35.5% | 11.4% | 16% | 1.66% (active) | -85.8% (active) | -42.2% (active) | 19.2% | -0.132% (active) | -13.2% (active) |
| O=C(CN1C(=O)/C(=C/c2ccco2)SC1=S)NCCc1c[nH]c2ccc(F)cc12 | 101% | 112% | 78% | 102% | 103% | 94% | 99.6% | 87.8% | 96.9% | 112% | 119% | 98.3% | 97.6% | 70.8% | 105% | 101% | 81.8% | 94.5% | 97.1% | 97.7% |
| C=CC(C)(O)CC/C=C(\CO)C(=O)OC1C(C)OC(O[C@](C)(C=C)CC/C=C(\CO)C(=O)O[C@H]2C[C@@]3(C(=O)OC4OC(CO)C(O)C(O)C4OC4OC(C)C(OC5OC(CO)C(O)C5O)C(OC5OC(CO)C(O)C(O)C5O)C4O)C(CC2(C)C)C2=CCC4[C@@]5(C)CC[C@H](OC6OC(COC7OC(C)C(O)C(O)C7OC7OCC(O)C(O)C7O)C(O)C(O)C6NC(C)=O)C(C)(C)C5CC[C@@]4(C)[C@]2(C)C[C@H]3O)C(O)C1O (stereo not given in full) | 66.3% | 21.5% | -34.9% (active) | -54.1% (active) | -84.5% (active) | -68.9% (active) | 74.6% | -11% (active) | -36.7% (active) | -90.3% (active) | -73.8% (active) | -6.51% (active) | -30.1% (active) | -57.7% (active) | -83% (active) | -87.7% (active) | -70% (active) | -81% (active) | -17.1% (active) | -21.5% (active) |
| N=C(N)c1ccc(-c2ccc(-c3ccc(F)cc3)s2)s1 | -74.2% (active) | -76.1% (active) | 81% | -57.5% (active) | -89.7% (active) | -24.2% (active) | 77.6% | -67.9% (active) | -67.2% (active) | 83.5% | 73.6% | 41.4% | -50% (active) | -32.6% (active) | 28.5% | -73.7% (active) | 0.453% (active) | 58.9% | -33.6% (active) | -44.2% (active) |
| N#Cc1c(Nc2ccc(F)cc2)n[nH]c1-c1cccs1 | 97.7% | 114% | 85.6% | 85.6% | 102% | 95.7% | 97.1% | 76.9% | 95.1% | 105% | 117% | 92.6% | 89.5% | 74.1% | 135% | 88.4% | 88.9% | 103% | 100% | 103% |
| COc1ccc(Nc2ncccc2NC(=O)c2cn(Cc3cccc(Oc4ccccc4)c3)nn2)cc1OC | 67.7% | 81.1% | 76.2% | 79.2% | 74.5% | 67.3% | 45.1% | 57.5% | 67% | 83.4% | 95.1% | 68% | 81.1% | 54.4% | 96.5% | 93.9% | 82% | 69.6% | 74.7% | 48.1% |
| Cc1[nH]c(C(=O)Nc2cccc(OC3CCNCC3)c2)c(Cl)c1Cl | 51% | -36.2% (active) | 82.3% | 74.6% | 63.9% | 62.9% | 85.5% | -55.7% (active) | 40.9% | -63.5% (active) | 88.4% | 86.1% | 70.3% | 67.1% | 123% | 62.8% | 70.3% | 25.1% | 55.3% | 41.5% |
| COc1ccc2c(c1)c(-c1nc(-c3cn(C)c4ncccc34)cs1)cn2CCO | 61.1% | 75.3% | 91.3% | 90.2% | 78.5% | 69.1% | 74.2% | 80.4% | 59.3% | 86% | 93% | 67.5% | 86.1% | 67.7% | 83% | 72.1% | 88.7% | 49.3% | 43.3% | 58.2% |
| O=[N+]([O-])/C(=C\c1ccco1)c1ccccc1Cl | 67.7% | 69.7% | 64.8% | 79.7% | 72.6% | 45.8% | 76.7% | 33.8% | 64.2% | 60.3% | 60.6% | 83.1% | 78.4% | 66.6% | 82.8% | 81.1% | 67% | 41.9% | 60.5% | 74.1% |
| O=C(Nc1ccc(F)cc1)Nc1ccccc1CNc1nc(Nc2ccc(OCCN3CCCC3)cc2)ncc1Cl | 38.8% | 6.13% (active) | -15.7% (active) | 45.8% | 20.6% | 61.7% | 44.9% | 95.2% | -57.6% (active) | -13.3% (active) | 99% | 53.9% | -21.7% (active) | -81.5% (active) | 47.2% | -61.9% (active) | 31.2% | 80.4% | 6.77% (active) | 14.1% |
| COc1cc2c(cc1O)[C@@]1(C)[C@H](c3ccccc3Br)OC(=O)N1CC2 | 94.9% | 96.7% | 102% | 95.2% | 89.3% | 71.3% | 68% | 72.1% | 90.6% | 99.1% | 89.8% | 82% | 87.6% | 85.3% | 91.9% | 83.2% | 92.5% | 89.6% | 83% | 90.8% |
